Screening data (PubChem)
PfHsp40 rescue: rescue of PfHsp40-mediated yeast toxicity. growth rescue, % at 12.5 µM. S. cerevisiae expressing PfHsp40, growth rescue, ATP luminescence. 0.68% of 340,000 active; in the data active = growth rescue above about 28%, passing the limit was not always enough;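 also: yeast W303a lacking pdr1 and pdr3 grown in galactose medium; growth measured after three days at 30 °C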
Mtb FBA inh: Mtb fructose-bisphosphate aldolase inhibition. 2.3% of 360,000 active. inhibition, % at 1 µM. purified M. tuberculosis FBA, fluorescence read-out; in the data active = inhibition above about 27%;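 also: 0% = vehicle and 100% = reference inhibitor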
Target sequence (P9WQA3 whole entry, looked up): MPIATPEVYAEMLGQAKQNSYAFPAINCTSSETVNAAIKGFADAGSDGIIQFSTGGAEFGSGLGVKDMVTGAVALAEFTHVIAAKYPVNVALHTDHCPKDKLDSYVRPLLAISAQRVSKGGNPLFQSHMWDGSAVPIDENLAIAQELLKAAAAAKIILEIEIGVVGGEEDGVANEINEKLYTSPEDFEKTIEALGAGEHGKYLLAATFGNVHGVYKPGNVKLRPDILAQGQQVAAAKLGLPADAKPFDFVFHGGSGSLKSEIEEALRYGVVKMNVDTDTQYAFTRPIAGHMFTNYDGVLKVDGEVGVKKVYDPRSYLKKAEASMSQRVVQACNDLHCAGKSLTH
PrPC surface inh: cell surface PrPC inhibition, primary TR-FRET screen. inhibition, % at 13.8 µM. TR-FRET read-out. 0.43% of 370,000 active. P04156; in the data active = inhibition above about 24%; also: 0% = median of the test wells and 100% = reference compound wells
PrP UTR inh: suppresses PrP 5' UTR mRNA reporter expression; cell-based PrP 5' UTR mRNA reporter, plate reader; inhibition, % (concentration not given with the values); 0.35% of 340,000 active; AID 488862; in the data active = inhibition above about 52%; also: 0 = median of the neutral control wells
BJeLR viability: kills HRASV12-expressing BJeLR cells; inhibition, % (concentration not given with the values); 0.17% of 300,000 active; BJeLR (HRASV12) viability, CellTiter-Glo ATP luminescence, 48 h; in the data active = inhibition above about 50%
GDH-TPI inh: GDH-TPI coupled enzyme inhibition counter-screen; 1.2% of 360,000 active; GDH-TPI coupled enzyme counterscreen, NADH absorbance; inhibition, % at 4.8 µM; in the data active = inhibition above about 30%;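 also: 0% = DMSO wells and 100% = wells lacking the enzyme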
The depositor's hits bear a star. Rows were chosen to be rich in hits. Some 4.5% of all compounds tested hit in one or more screens of this group.

Screening O=C(c1ccc2c3c(cccc13)CC2)C1CCCN(Cc2ccncc2)C1 (stereo not given) returned PfHsp40 rescue 1, Mtb FBA inh 12, PrPC surface inh 16, BJeLR viability 2 and GDH-TPI inh 18.
`Cc1nnc(SCC(=O)NC(=O)NC(C)(C)C)n1N` gave PfHsp40 rescue 52*, Mtb FBA inh 3, PrPC surface inh 0, PrP UTR inh -16, BJeLR viability 1 and GDH-TPI inh -4.
O=C(O)c1cnn2c(C(F)(F)F)cc(-c3ccco3)nc12 was read as PfHsp40 rescue 1, Mtb FBA inh -2, PrPC surface inh -29, PrP UTR inh 1, BJeLR viability -2 and GDH-TPI inh 39*.
`O=C(c1ccoc1)N1CCN(c2cc(-c3ccco3)nc3cc(-c4ccccc4)nn23)CC1` gave Mtb FBA inh 113*, PrPC surface inh -9 and GDH-TPI inh 28.
`CCn1c(CNc2ccc(Cl)cc2)nnc1SCc1ccccc1` gave PfHsp40 rescue 120*, Mtb FBA inh 0, PrPC surface inh 17, PrP UTR inh -15, BJeLR viability 1 and GDH-TPI inh 0.
For O=S(=O)(c1ccccc1)c1nc(-c2cccs2)oc1NCC1CCCO1 (stereo not given) the results were PfHsp40 rescue -2, Mtb FBA inh -1, PrPC surface inh 1, PrP UTR inh -12, BJeLR viability -1 and GDH-TPI inh 22.
O=C1N=C(N2CCc3ccccc3C2)S/C1=C\c1cccc(O)c1 was read as PfHsp40 rescue 1, Mtb FBA inh -2, PrPC surface inh -19, PrP UTR inh -20, BJeLR viability 0 and GDH-TPI inh 32*.
O=C(CCS(=O)(=O)c1ccccc1)Nc1ccc(-c2nc3ccccc3s2)cc1 was read as PfHsp40 rescue 1, Mtb FBA inh 31*, PrPC surface inh 1, PrP UTR inh -20 and GDH-TPI inh 7.
For Cc1ccc(C)c(NC(=O)CCN2CCCC(C)C2)c1 (stereo not given) the results were PfHsp40 rescue -1, Mtb FBA inh -1, PrPC surface inh 3, PrP UTR inh -46, BJeLR viability -2 and GDH-TPI inh 10.
Screening CN(Cc1cn(Cc2ccccc2)nn1)S(=O)(=O)c1ccccc1Br returned PrPC surface inh 2.
Screening C/C=N/NC(=O)c1cc(Br)ccc1O returned PfHsp40 rescue 0, Mtb FBA inh 4, PrPC surface inh -6, PrP UTR inh 14, BJeLR viability 14 and GDH-TPI inh 16.
For Cc1cc(C)c(S(=O)(=O)Nc2ccc(N3CCOCC3)cc2)c(C)c1 the results were PfHsp40 rescue 1, Mtb FBA inh 0, PrPC surface inh 6, PrP UTR inh -4, BJeLR viability 18 and GDH-TPI inh -2.
`COc1ccccc1N1C(=O)c2ccccc2NC1C(OC)OC` (stereo not given) gave PfHsp40 rescue 1, Mtb FBA inh 12, PrPC surface inh 1, PrP UTR inh -11, BJeLR viability -13 and GDH-TPI inh 4.
CN(C)/C=N/c1ncc(C(=O)c2ccccc2)s1 was read as PfHsp40 rescue 3, Mtb FBA inh 1, PrPC surface inh -3, PrP UTR inh -58, BJeLR viability 8 and GDH-TPI inh 32*.
For Cc1ccccc1S(=O)(=O)Cc1ccc(C(=O)NC2CC2)o1 the results were PfHsp40 rescue -1, Mtb FBA inh 3, PrPC surface inh 6, PrP UTR inh -11, BJeLR viability -7 and GDH-TPI inh 2.
For CCOc1ccc(-n2c(SCC(=O)Nc3ccccc3-c3ccccc3)nnc2-c2cccs2)cc1 the results were PrPC surface inh 9.
Screening Cc1ccc(C(=O)CSc2nnnn2C(C)C)c(C)c1 returned PfHsp40 rescue -1, Mtb FBA inh -3, PrPC surface inh -1, PrP UTR inh 44, BJeLR viability 1 and GDH-TPI inh 0.
`CC(C)Cc1nc2oc3c(NCC4CCCO4)ncnc3c2c2c1CCC2` (stereo not given) gave PfHsp40 rescue 1, Mtb FBA inh 8, PrPC surface inh -4, PrP UTR inh -16, BJeLR viability 7 and GDH-TPI inh -5.
COc1ccc(Cn2c(=O)[nH]c3cc(C(=O)N4CCN(c5ccc(C(C)=O)cc5)CC4)ccc3c2=O)cc1 was read as PfHsp40 rescue -1, Mtb FBA inh 0, PrPC surface inh 3, PrP UTR inh -12, BJeLR viability 1 and GDH-TPI inh 7.
COC(=O)C1=C(c2ccc3ccccc3c2)C[C@@H]2CC[C@H]1N2C was read as PfHsp40 rescue 1, Mtb FBA inh 4, PrPC surface inh -3, PrP UTR inh -3 and GDH-TPI inh 12.
Cc1cc(=O)n2[nH]c(-c3ccc(C(C)(C)C)cc3)cc2n1 was read as PfHsp40 rescue 0, Mtb FBA inh 36*, PrPC surface inh 11, BJeLR viability 0 and GDH-TPI inh 11.
